From PubChem BioAssay (NCI)
Compounds without any hit were thinned out: in the full panel of roughly 83,000, 20% have a hit.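 Growth was measured after 48 h exposure to one concentration of compound in 96-well plates. Values under 10 count as active.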 Unmarked numbers belong to inactive results. Active and inactive are the calls of the source.

What was measured:
Experiment in all cases: NCI-60 one-dose screen, 48 h (100 = growth as untreated, 0 = no growth, -100 = all killed)
Conditions in all cases: 10 µM unless noted
[1] = test system: HT29 colon
[2] = test system: SNB-75 CNS
[3] = test system: SNB-19 CNS
[4] = test system: U251 CNS
[5] = test system: UACC-62 melanoma
[6] = test system: LOX IMVI melanoma
[7] = test system: SK-MEL-28 melanoma
[8] = test system: SK-MEL-2 melanoma
[9] = test system: PC-3 prostate
[10] = test system: SK-MEL-5 melanoma

SMILES	growth [1]	growth [2]	growth [3] [%]	growth [4] [%]	growth [5]	growth [6]	growth [7]	growth [8]	growth [9]	growth [10]
CC1=NN(c2ccccc2Cl)C(=O)/C1=C\c1cn(S(=O)(=O)c2ccc(C)cc2)c2ccccc12	122%	89.3%	114	103	86.5%	97.4%	125%	114%		
CCN(CC)c1ccc(C(O)C2=CC(=O)c3ccccc3C2=O)cc1 (centres undefined)	9.6% (active)	24.9%	15.3		-45.3% (active)	-51.8% (active)	-23.1% (active)	-27.9% (active)	-2.59% (active)	-38% (active)
CN(C)c1ccc(/C=C\c2ccnc3ccccc23)cc1	51.7%	40.9%	79.9		72.8%	72.7%	88.7%	18.7%	67.3%	65.2%
CC(C)C(=O)Cc1cnccn1	108%	102%	102		98.1%	97%	116%	109%	102%	109%
O=C(Cc1ccccn1)C(F)(F)C(F)(F)C(F)(F)F	111%	93.6%	99.8		102%	95.5%	105%	109%	91.3%	110%
ClC1=C(Cl)C(Cl)=C(Cl)C1=Cc1ccc(Cl)cc1	-30.1% (active)	97.5%	76.4		58.6%	-85.5% (active)	116%	99.7%	-36.1% (active)	100%
CCN(CC)CCOc1ccccc1-n1c(C)ccc1-c1ccccc1	34.5%	93%	102		106%	88.5%	119%	102%	62.8%	90.8%
O=[N+]([O-])c1ccc(N/N=C\c2ccccc2[N+](=O)[O-])nc1	104%	103%	99.4		96.7%	105%	110%	95.6%	99.7%	105%
COc1ccc(/C=N/NC(=O)c2ccc(S(C)(=O)=O)cc2)cc1OC	97.9%	85.9%	97.3		92.7%	102%	109%	91%	88.5%	97.9%
COc1ccc(-n2nc3c(c2-c2ccc(OC)c(OC)c2)-c2oncc2CC3)cc1	80%	94.2%	96.9		73.3%	58.1%	75.1%	92.8%	88.3%	81.8%
Cc1cc(NC(=O)Nc2cc(Cl)ccc2C)no1	106%	76.8%	110	108		99.3%	142%	116%		
CCCCOc1ccc(C(C)(C)c2ccc(OCCCC)cc2)cc1	102%	97.6%	108		106%	101%	107%	96.9%	99.9%	111%
O=Nc1ccc(O)c(=O)cc1	4.07% (active)	63.3%	102	14.6	34.9%	-4.94% (active)	55.9%	71.4%		
Cc1cccc(Cl)c1NC(=O)c1ccc2nc(NC(=O)NC3CC(C)(C)NC(C)(C)C3)sc2c1	59.3%	-18.9% (active)	93.6		107%	63.9%	116%	121%	66.3%	91.7%
COc1ccc(C(=O)Nc2nc(-c3ccc(Cl)cc3)cs2)cc1	114%	98.7%	104		102%		101%		98.3%	98.9%
c1ccc(-c2nnc(Nc3nnc(-c4ccccc4)s3)s2)cc1	106%	93.4%	111		103%		112%		97.7%	100%
O=C(/C=C/c1ccc(O)c(O)c1)N1CCN(c2ccc(Cl)cc2)CC1	80.1%	72.1%	73.9		81.3%		81%		61.7%	54.5%
CCCCC(C#N)C(N)=O (centres undefined)	101%	95.6%	107		102%	98.4%	107%	101%	88.2%	107%
CC(=O)Oc1c(C)c(OC(C)=O)c2c(c1C(C)=O)OC1CC(=O)C(C(C)=O)=C(O)C21C (centres undefined)	100%	94.7%	95.4	91.6	95.9%	86.7%	119%	107%		
Nc1ccc2c(c1)/C(=N/O)c1cc([N+](=O)[O-])ccc1-2	88.7%	64.1%	81.4		73.1%	64.6%	102%	96.9%	45.3%	80.9%
Cc1cc2cn3c4cccnc4[nH]c(=O)c3c2cc1C	-76.3% (active)	79.3%	56.4		61.2%	-68.5% (active)	86.6%	58.2%	67.7%	44.4%
COc1ccc(-n2nnc(C(=O)O)c2-c2cc(OC)c(OC)c(OC)c2)cc1	97.2%	95.5%	104		109%	94.9%	104%	95%	106%	104%
O=C(O)c1ccccc1C(=O)OC1CCCC2CCCC21 (centres undefined)	100%	96.5%	104		97%	95.1%	109%	136%	97.5%	104%
[O-]/[N+](=C\C=C\c1ccccc1)c1ccccc1	102%	91.8%	96.8	98.8		96.8%	110%	100%		
C[C@]12CC[C@@H]3c4ccc(O)c([N+](=O)[O-])c4CC[C@H]3[C@@H]1CC[C@@H]2NS(=O)(=O)c1cccc(Br)c1	68.1%	47.2%	50.6		35.4%		49.6%		15.9%	25.6%
S=C(c1ccccc1)N1CCN(c2cccc(Cl)c2)CC1	94.8%	110%	107		91.1%	105%	121%	100%	75.3%	95.6%
O=C(O)c1ccc(NC(=O)c2ccc(Nc3ccnc(C(F)(F)F)c3)cc2)cc1	109%	98.7%	99.7		107%		106%		99.4%	101%
O=C(CCc1nnc2sc(Cc3ccccc3Cl)nn12)c1nc2ccccc2[nH]1	99.4%	78.7%	96.2		83.9%	87.9%		93%	85.5%	91.8%
